Our source for the growth values is PubChem BioAssay (NCI).

This is part of a sample that, as a whole, favours compounds with a hit. Of some 83,000 tested, about 20% had one in any assay.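 Plates (96-well) were seeded with cells, treated with compound at one concentration, and incubated for 48 hours before percent growth was determined.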 The source made the active and inactive calls. How the source made its calls: active means growth percent below 10; inactive means the rest.

For the first test, the system named is LOX IMVI melanoma. Kind of test: NCI-60 one-dose screen, 48 h (100 = growth as untreated, 0 = no growth, -100 = all killed). The note with it: 10 µM unless noted.
For the molecule `ClCCN(CCCl)C(c1ccccc1)c1ccc(Cl)cc1` (configuration not stated), the growth is 81.3% (inactive).

`CCCCn1cc(C(=O)/C(C#N)=C/c2cc3ccccc3nc2Cl)c2cc(OC)ccc21`: the growth is 74% (inactive).

As to `CCCCNCCc1ccccn1`, the growth was 97.1% (inactive).

Turning to `CC(=O)C1C(=O)N(C)C(=O)N(C)C1=O`, the growth was 107% (inactive).

As for `CC1(C)N=C(N)N=C(N)N1c1cccc(C(=O)Nc2cccc(S(=O)(=O)F)c2)c1`, the growth is 99.7% (inactive).

Consider `C[C@]12CC[C@@H]3C4=C(CC[C@H]3[C@@H]1CC[C@@H]2O)CC(=O)CC4`, for which the growth was 90.2% (inactive).

For `Oc1ccccc1OB(Oc1ccccc1O)N(CCCl)CCCl`, the growth was 89.4% (inactive).

As to `NC(Cc1ccc2c(c1)OCO2)c1ccc2c(c1)OCO2` (configuration not stated), the growth was 99.8% (inactive).

In the case of `COc1ccc(-c2ccc(OC)c(OC)c2OC)cc1`, the growth is 16.5% (inactive).

As for `CC1(C)N=C(N)N=C(N)N1c1ccc(CCCCc2ccc(S(=O)(=O)F)cc2)c(Cl)c1`, the growth is 8.78% (active).

Take `COc1ccc(C2=NN(c3ccccc3)C(c3sc(N(CCCl)CCCl)nc3Cl)C2)cc1` (configuration not stated): the growth is 89.8% (inactive).

On to `N#CC1c2ccccc2C=CN1C(=O)c1ccc(N(CCCl)CCCl)cc1` (configuration not stated), for which the growth is 90.4% (inactive).

`CSc1ccccc1NP1(=O)OCC(C)([N+](=O)[O-])CO1` (configuration not stated): the growth was 97.3% (inactive).

In the case of `Cc1ccc(N)cc1[As]=[As]c1cc(N)ccc1C` (configuration not stated), the growth is -56.9% (active).

With `CCC(C)[C@H]1O[C@]2(C=C[C@@H]1C)C[C@@H]1C[C@@H](C/C=C(\C)[C@@H](OC3C[C@H](OC)C(O[C@H]4C[C@H](OC)[C@@H](O)[C@H](C)O4)[C@H](C)O3)[C@@H](C)/C=C/C=C3\CO[C@@H]4[C@H](O)C(C)=C[C@@H](C(=O)O1)[C@]34O)O2` (some centres not stated), the growth is -93.1% (active).

`Cc1ccc(C(=O)C2CN(C)CCC2(O)c2ccc(C)cc2)cc1` (configuration not stated): the growth is 98.9% (inactive).

For the molecule `O=S(=O)(O)c1ccc(-c2ccc([As](=O)(O)O)cc2)cc1`, the growth is 99.8% (inactive).

As to `O=C1NC(=O)C(CN2C(=O)C3(c4ccccc42)[C@H](Cl)C(=O)N3c2ccccc2)C(=O)N1` (some centres not stated), the growth is 50.2% (inactive).

With `O=[N+]([O-])c1cc([N+](=O)[O-])c(Cl)c(Cl)c1Cl`, the growth is -62.6% (active).

Take `C=CCC1(CC)C(=O)NC(=S)NC1=O`: the growth was 97.2% (inactive).

Take `CCC[CH2][Sn]([CH2]CCC)([CH2]CCC)[O]C(=O)CC`: the growth was -83.3% (active).

`O=C(NCc1ccc([N+](=O)[O-])cc1)Nc1ccc(S(=O)(=O)F)cc1`: the growth was 92.9% (inactive).

Take `n1nc(-c2nonc2-c2nn[nH]n2)n[nH]1`: the growth was 103% (inactive).

On to `CNC(=O)Oc1ccccc1-c1ccccc1`, for which the growth was 104% (inactive).

With `CC1(C)N=C(N)N=C(N)N1c1ccc(OCCCCOc2ccc(S(=O)(=O)F)cc2)c(Cl)c1`, the growth was 14.7% (inactive).

Take `CCCCOC(=O)c1ccccc1C(=O)O.CCCCOC(=O)c1ccccc1C(=O)O.[Cu+2]`: the growth is 89.4% (inactive).

Take `O=[N+]([O-])c1ccc2cnn(CSP(=S)(c3ccccc3)c3ccccc3)c2c1`: the growth was 65% (inactive).

With `CCN(CC)c1ccc(C=C2C(=O)NC(=S)NC2=O)cc1`, the growth was 80% (inactive).

`[O]=[Sn]([CH]1CCCCC1)[CH]1CCCCC1`: the growth is -89.6% (active).

On to `Cc1ccccc1O`, for which the growth was 91.5% (inactive).

For `O=[N+]([O-])c1ccccc1N1CCNCC1`, the growth is 95.8% (inactive).

In the case of `CC(=O)Nc1ccc(C=C2C(=O)NC(=O)NC2=O)cc1`, the growth was 96.8% (inactive).

Another test deals with SK-MEL-28 melanoma. Described as above. The note with it: 10 µM unless noted.
Turning to `ClCCN(CCCl)C(c1ccccc1)c1ccc(Cl)cc1` (configuration not stated), the growth was 102% (inactive).

Take `CCCCn1cc(C(=O)/C(C#N)=C/c2cc3ccccc3nc2Cl)c2cc(OC)ccc21`: the growth is 107% (inactive).

With `CCCCNCCc1ccccn1`, the growth is 104% (inactive).

Turning to `CC(=O)C1C(=O)N(C)C(=O)N(C)C1=O`, the growth is 106% (inactive).

`CC1(C)N=C(N)N=C(N)N1c1cccc(C(=O)Nc2cccc(S(=O)(=O)F)c2)c1`: the growth was 103% (inactive).

As to `C[C@]12CC[C@@H]3C4=C(CC[C@H]3[C@@H]1CC[C@@H]2O)CC(=O)CC4`, the growth was 107% (inactive).

As to `Oc1ccccc1OB(Oc1ccccc1O)N(CCCl)CCCl`, the growth is 110% (inactive).

On to `NC(Cc1ccc2c(c1)OCO2)c1ccc2c(c1)OCO2` (configuration not stated), for which the growth is 101% (inactive).

Take `COc1ccc(-c2ccc(OC)c(OC)c2OC)cc1`: the growth was 49.6% (inactive).

As to `CC[C@@]1(C2O[C@@H](C3O[C@@](O)(CC)[C@H](C)C[C@@H]3C)C[C@@H]2C)CC[C@H]([C@]2(C)CCC3(C[C@H](O)[C@@H](C)[C@@H]([C@H](C)[C@@H](OC)[C@H](C)C(=O)O)O3)O2)O1` (some centres not stated), the growth is 29.5% (inactive).

Regarding `CC1(C)N=C(N)N=C(N)N1c1ccc(CCCCc2ccc(S(=O)(=O)F)cc2)c(Cl)c1`, the growth was 48.4% (inactive).

Turning to `COc1ccc(C2=NN(c3ccccc3)C(c3sc(N(CCCl)CCCl)nc3Cl)C2)cc1` (configuration not stated), the growth was 97.9% (inactive).

With `N#CC1c2ccccc2C=CN1C(=O)c1ccc(N(CCCl)CCCl)cc1` (configuration not stated), the growth is 94.6% (inactive).

With `CSc1ccccc1NP1(=O)OCC(C)([N+](=O)[O-])CO1` (configuration not stated), the growth is 98.6% (inactive).

As for `Cc1ccc(N)cc1[As]=[As]c1cc(N)ccc1C` (configuration not stated), the growth is -94.2% (active).

Regarding `C/C(=N/OC(=O)N(C)C)c1cc(Cl)ccc1Cl`, the growth is 113% (inactive).

For `CCC(C)[C@H]1O[C@]2(C=C[C@@H]1C)C[C@@H]1C[C@@H](C/C=C(\C)[C@@H](OC3C[C@H](OC)C(O[C@H]4C[C@H](OC)[C@@H](O)[C@H](C)O4)[C@H](C)O3)[C@@H](C)/C=C/C=C3\CO[C@@H]4[C@H](O)C(C)=C[C@@H](C(=O)O1)[C@]34O)O2` (some centres not stated), the growth is -82.4% (active).

As for `CC1(C)N=C(N)N=C(N)N1c1ccc(CCCCc2ccc(S(=O)(=O)F)cc2)cc1`, the growth was 47.7% (inactive).

As for `Cc1ccc(C(=O)C2CN(C)CCC2(O)c2ccc(C)cc2)cc1` (configuration not stated), the growth was 113% (inactive).

Take `O=S(=O)(O)c1ccc(-c2ccc([As](=O)(O)O)cc2)cc1`: the growth is 103% (inactive).

For the molecule `O=C1NC(=O)C(CN2C(=O)C3(c4ccccc42)[C@H](Cl)C(=O)N3c2ccccc2)C(=O)N1` (some centres not stated), the growth is 76.8% (inactive).

Regarding `O=[N+]([O-])c1cc([N+](=O)[O-])c(Cl)c(Cl)c1Cl`, the growth was 65.9% (inactive).

With `C=CCC1(CC)C(=O)NC(=S)NC1=O`, the growth is 116% (inactive).

Turning to `C/C(=N/OC(=O)N(C)C)c1ccc(Cl)cc1Cl`, the growth is 110% (inactive).

Take `CCC[CH2][Sn]([CH2]CCC)([CH2]CCC)[O]C(=O)CC`: the growth is -98.3% (active).

As for `O=C(NCc1ccc([N+](=O)[O-])cc1)Nc1ccc(S(=O)(=O)F)cc1`, the growth was 96% (inactive).

As to `n1nc(-c2nonc2-c2nn[nH]n2)n[nH]1`, the growth is 106% (inactive).

Take `CNC(=O)Oc1ccccc1-c1ccccc1`: the growth was 109% (inactive).

As for `CC1(C)N=C(N)N=C(N)N1c1ccc(OCCCCOc2ccc(S(=O)(=O)F)cc2)c(Cl)c1`, the growth is 31.3% (inactive).

Turning to `CCCCOC(=O)c1ccccc1C(=O)O.CCCCOC(=O)c1ccccc1C(=O)O.[Cu+2]`, the growth is 111% (inactive).

With `O=[N+]([O-])c1ccc2cnn(CSP(=S)(c3ccccc3)c3ccccc3)c2c1`, the growth is 74.1% (inactive).

For `NC(=O)C(Cl)Cl`, the growth is 112% (inactive).

As for `CCN(CC)c1ccc(C=C2C(=O)NC(=S)NC2=O)cc1`, the growth is 103% (inactive).

As to `Clc1ccc(SSC(Cl)(Cl)Cl)cc1`, the growth was 120% (inactive).

As to `[O]=[Sn]([CH]1CCCCC1)[CH]1CCCCC1`, the growth was -94.8% (active).

For `ClCCN(CCCl)c1nc(Cl)c(C2CC(c3ccccc3)=NN2c2ccccc2)s1` (configuration not stated), the growth is 98.6% (inactive).

With `CC(=O)C1CCC2C3CC=C4CC(OC(=O)Cc5ccc(N(CCCl)CCCl)cc5)CCC4(C)C3CCC12C` (configuration not stated), the growth was 107% (inactive).

In the case of `Cc1ccccc1O`, the growth was 111% (inactive).

Regarding `O=[N+]([O-])c1ccccc1N1CCNCC1`, the growth was 104% (inactive).

For the molecule `CC(=O)Nc1ccc(C=C2C(=O)NC(=O)NC2=O)cc1`, the growth is 106% (inactive).
